Only some compounds are listed: those with a hit (about 7.8% of all), similar ones and a draw of the others.
Marburg entry inh: inhibitors of Marburg virus binding or cell entry; Marburg virus pseudotyped entry inhibition, cell reporter; Potency, µM (series often up to 37.8 µM), hits mostly inhibitors; hit rate 1.8% among 300,000; AID 540276; calls by dose curve; tested in HEK293 cells
HCMV inh: human cytomegalovirus inhibition | hit rate 4.5% among 410,000 | activity change, negative = inhibition, % at 57.5 µM | HFF cells, HCMV-luciferase reporter, 72 h; stronger effect = lower value; in the data active = activity change below about -60%; inconclusive = no clear call, values can overlap the other calls; inactive = above about -39%
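Compounds were evaluated in HFFs infected with an HCMV luciferase reporter virus (MOI 1 PFU/cell). Luciferase in lysates collected 72 h post infection served as the replication measure.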
VACV mCherry inh: vaccinia inhibition (mCherry reporter). AID 720579. Potency, µM (titrated, usually from 36.5 µM), usual class: inhibitors. Vaccinia virus mCherry reporter infection, fluorescence. hit rate 0.63% among 310,000; calls by dose curve; tested in A549 cells; note: nearly all actives have a fitted effect of over 35% in size
LASV entry inh: Lassa virus entry inhibition. Lassa virus pseudotype entry inhibition, cell reporter. Potency, µM (titrated, usually from 37.9 µM), actives largely listed as inhibitors. hit rate 1.2% among 300,000; calls by dose curve; tested in HEK293 cells; note: nearly all actives have a fitted effect of over 50% in size
Vaccinia Venus: vaccinia inhibition (Venus reporter). hit rate 0.46% among 330,000. Potency, µM (highest dose often 36.5 µM), hits mostly inhibitors. Vaccinia virus Venus reporter expression, fluorescence; calls by dose curve; tested in A549 cells; note: nearly all actives have a fitted effect of over 30% in size
HCV inh: inhibitors of hepatitis C virus infection; hit rate 3.4% among 340,000; Potency, µM (top dose mostly 41.8 µM), most hits filed as inhibitors; AID 651820; Huh7.5.1 HCVcc-Cre infection, luciferase reporter, 44 h; active = well fitted inhibition curve with a large enough effect; inconclusive = small, poorly fitted or top-dose-only effect, or another doubt; inactive = no such curve, though single readings can be large or run the other way
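A cell-based infection assay in which seeded cells (1,000 per well) receive test compound after 4 h, are inoculated with HCVcc-Cre at approximately 0.5 moi, and are incubated 44 h before luminescence detection.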
Numbers stand for hits; - = inactive; ? = inconclusive; . = no result given; [ ] = another dose, or the depositor's remark.

SMILES	Marburg entry inh	HCMV inh	VACV mCherry inh	LASV entry inh	Vaccinia Venus	HCV inh
O=C(NCc1cccnc1)/C(=C\c1ccc(-c2ccc(Cl)c(Cl)c2)o1)S(=O)(=O)c1ccccc1	?	-102	?	?	11µM	11µM
CCN(CC)CC(=O)N1c2ccccc2Sc2ccccc21	.	-	.	.	.	-
COc1ccc(OC)c(/C=N/NC(=O)c2[nH]ncc2Br)c1	-	-	-	?	-	-
COCc1cc2cc3c(cc2c2c(C(=O)OC)c(C(=O)OC)c(C(=O)OC(C)(C)C)n12)OCO3	-	.	.	?	.	.
CN[C@H]1C[C@@H](N)[C@H](O)[C@@H](O[C@@H]2O[C@H](CO)[C@H](O)[C@@H]3OC4(O[C@H]23)O[C@H](C(N)CO)[C@H](O)[C@H](O)[C@H]4O)[C@@H]1O (some centres undefined)	.	.	-	.	-	.
COc1cc2c(NC3CCN(C)CC3)nc(N3CCCN(C)CC3)nc2cc1OCCCCCCN(C)C	.	.	5µM	.	7.1µM	.
CCN(CC)S(=O)(=O)c1ccc2c(c1)N(CC(=O)Nc1c(C)cccc1C)C(=O)C1CCCN21 (centres undefined)	-	-	-	-	-	.
Cc1ccc(NC(=O)c2cc(C(C)(C)C)nn2Cc2ccccc2)cc1	?	?	-	2.8µM	-	?
Nc1nc(N)c(N=Nc2ccc(S(N)(=O)=O)cc2)c(=O)[nH]1	.	-	-	.	-	-
O=C(c1ccc(F)cc1)C1CCN(Cc2ccccc2F)CC1	.	?	-	.	-	.
Cc1ccc(S(=O)(=O)N2CCN(C(=O)C3CCN(C(=O)c4ccc(F)cc4)CC3)CC2)c(C)c1	?	-	-	?	-	11µM
COc1cc2cnc(-c3ccccc3)c(-c3cc(OC)c(OC)c(OC)c3)c2cc1OC	.	-	-	.	?	13µM
Cc1cnc(C)c(-c2cc(F)cc3c2OC(CNC(=O)c2cc(Cl)ccc2F)C3)n1 (centres undefined)	.	.	-	.	-	.
COc1ccccc1N1CCN(C(=O)c2cnn(-c3cccc(Cl)c3)c2C2CCN(C(=O)OC(C)(C)C)CC2)CC1	.	-	-	?	-	.
COc1ccc(/C=C/C(=O)c2cc(F)ccc2OC(=O)c2ccccc2)cc1OC	?	-97	?	?	?	?
Cc1ccc(NS(=O)(=O)c2cc(C(=O)NCCSc3ccc(C)cc3)ccc2C)cc1	?	-98	?	?	?	?
COC1C(OC(=O)c2ccc(C)[nH]2)C(O)C(Oc2ccc3c(O)c(NC(=O)c4ccc(O)c(CC=C(C)C)c4)c(=O)oc3c2Cl)OC1(C)C (centres undefined)	.	-	-	.	-	1.6µM
Cc1c(Cl)ccc2c(C(O)CBr)cc(-c3ccccc3)nc12 (centres undefined)	?	-	-	?	-	10µM
Cc1ccc2[nH]c3c(Cl)ncnc3c2c1	-	-	-[7.34 µM]	-	-[7.34 µM]	-
CCOc1ccc(NC(=O)CSc2nnc3c(C)cc4ccccc4n23)cc1	-	-	-	-	-	.
COc1ccc(OCCSc2ccc(S(=O)(=O)N3CCCC3)cn2)cc1	.	-	.	.	.	11µM
COc1cc(/C=N/N(c2ccccc2)c2ccccc2)ccc1O	-	-	?	-	?	?
CCOc1ccc(CN(C)C(=O)c2ccc(S(=O)(=O)N(C)c3ccccc3OC)cc2)cc1	.	?	.	.	.	11µM
CC(=O)Nc1ccc(C2Nc3cc(C)c(C)cc3NC3=C2C(=O)CC(C)(C)C3)cc1 (centres undefined)	.	-	.	.	.	-
CC(=O)N1CCCC1c1nc2ccccc2n1Cc1ccccc1F (centres undefined)	-	-	-	-	-	.
SMILES	Marburg entry inh	HCMV inh	VACV mCherry inh	LASV entry inh	Vaccinia Venus	HCV inh
NC(=O)c1ccsc1NC(=O)CN1C(=O)NC2(CCCCC2)C1=O	.	-105	.	.	.	-
COc1ccc(/C=N/NC(=O)CCSc2nc3ccccc3s2)cc1OC	-	-	.	-	.	10µM
CCOc1cc(NC(=S)NCCCN2CCOCC2)c(OCC)cc1NC(=O)CC(C)C	-	-93	.	-	.	-
Cc1ccc2[nH]cc(/C=C/c3cc[n+](C)cc3)c2c1	5µM	-100	?	?	-	?
CCC(=O)N1CCN(c2ccc(NC(=O)c3cc4ccccc4o3)cc2Cl)CC1	11µM	-104	?	?	11µM	11µM
Cc1cc(C)c2oc(-c3cc(NC(=O)Cc4ccccc4)ccc3Cl)nc2c1	-	-	-	-	-	.
O=[N+]([O-])c1cc(S(=O)(=O)N2CCCCCC2)ccc1F	11µM	-97	?	?	14µM	?
c1ccc(Cc2nnc(N3CCCCC3)c3ccccc23)cc1	-	-	-	-	-	-
Fc1ccccc1-c1ccc(-c2nc3ccc(Cl)cn3c2Nc2ccc(Cl)cc2)o1	.	.	-	.	-	.
